For 17 compounds, cell viability and kynurenine production results are on record in the supplement of paper PMC13094657.

SMILES strings stand for the structures. ± gives the standard deviation of the averaged measurements.

Assay [1] concerns MDA-MB-231. Kind of assay: cell viability relative to vehicle unstimulated control (fraction); higher = more viable cells. The note with it: pre-treatment time: 18 h then 24 h IFNg/TNF.
Assay [2] relates to MDA-MB-231. Description: kynurenine production, fold change vs DMSO IFNg/TNF control; higher = more kynurenine produced (less inhibition). The note with it: pre-treatment time: 18 h then 24 h IFNg/TNF. In outline:
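After trichloroacetic acid and p-dimethylaminobenzaldehyde treatment, supernatants were read at 492 nm, with 0–100 μM standards. These came from MDA-MB-231 cells (7 × 10^4/well, 96-well plates) pre-treated 18 h with natural products in 0.1% DMSO and then exposed 24 h to IFNγ (1 U/ml) and TNF (6.25 ng/ml) at 37°C. Values for kynurenine production are fold changes over same-plate cytokine-stimulated vehicle wells, averaged over duplicate plates in the first screening round.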
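For cell viability relative to vehicle unstimulated control in this document: viability of the cells left after supernatant collection, read with Deep Blue dye added for 4 h, as absorbance at 570 nm minus 600 nm.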

As to `CC1(C)CC[C@]2(C(=O)O[C@@H]3O[C@H](CO)[C@@H](O)[C@H](O)[C@H]3O)CC[C@]3(C)C(=CC[C@@H]4[C@@]5(C)CC[C@H](O[C@@H]6O[C@H](C(=O)O)[C@@H](O)[C@H](O)[C@H]6O[C@H]6OC[C@@H](O)[C@H](O)[C@H]6O)C(C)(C)[C@@H]5CC[C@]43C)[C@@H]2C1` [Pseudoginsenoside RT1] (compound dose: 10 uM), in the assay on MDA-MB-231 [1], the cell viability was found to be 0.9758 ± 0.0023. In the assay on MDA-MB-231 [2], the kynurenine production worked out at 0.988 ± 0.14. As for `CC(=O)O[C@@H]1C[C@H](O)[C@@]23CO[C@@H](O)[C@]1(C)[C@@H]2C[C@@H](O)[C@]1(C)[C@@H]3C(=O)[C@H](OC(C)=O)[C@@]2(C)[C@H](c3ccoc3)C[C@H]3O[C@]321` [Toosendanin] (compound dose: 10 uM), in the assay on MDA-MB-231 [1], the cell viability amounted to 0.858 ± 0.056. Also, the kynurenine production in the assay on MDA-MB-231 [2] is 0.206 ± 0.03.

Consider `C[C@@]12C[C@@]3(O)O[C@@H](O1)[C@]1(COC(=O)c4ccccc4)[C@@H]3C[C@]12O[C@@H]1O[C@H](COC(=O)c2ccccc2)[C@@H](O)[C@H](O)[C@H]1O` [Benzoylpaeoniflorin] (compound dose: 10 uM), for which, in the assay with MDA-MB-231 [1], the cell viability stood at 0.956 ± 0.034. Besides, the kynurenine production with MDA-MB-231 [2] came out at 0.893 ± 0.11. Regarding `CC(C)=CCC[C@](C)(O[C@@H]1O[C@H](CO)[C@@H](O)[C@H](O)[C@H]1O)[C@H]1CC[C@]2(C)[C@@H]1[C@H](O)C[C@@H]1[C@@]3(C)CC[C@H](O[C@@H]4O[C@H](CO)[C@@H](O)[C@H](O)[C@H]4O[C@@H]4O[C@H](CO)[C@@H](O)[C@H](O)[C@H]4O)C(C)(C)[C@@H]3CC[C@]12C` [Ginsenoside Rd] (compound dose: 10 uM), the cell viability in the assay with MDA-MB-231 [1] turned out to be 1 ± 0.022. For the same compound, the kynurenine production in the assay with MDA-MB-231 [2] came out at 0.778 ± 0.17. On the same counts, the results for `C[C@H](CC[C@@H](O)C(C)(C)O)[C@H]1CC[C@@]2(C)[C@@H]3CC=C4[C@@H](CC[C@H](O[C@@H]5O[C@H](CO)[C@@H](O)[C@H](O)[C@H]5O)C4(C)C)[C@]3(C)[C@H](O)C[C@]12C` [Mogroside I E1] (compound dose: 10 uM) are 0.906 ± 0.15 and 0.981 ± 0.35. On the same counts, the results for `O=C(OCC1=C[C@@H](O)[C@@H]2C=CO[C@@H](O[C@@H]3O[C@H](CO)[C@@H](O)[C@H](O)[C@H]3O)[C@H]12)c1ccc(O)cc1` [Agnuside] (compound dose: 10 uM) are 1.08 ± 0.039 and 0.864 ± 0.17. With `CC1=CC(=O)[C@@H]2C[C@H]1C2(C)C` [Verbenone] (compound dose: 10 uM), in the assay with MDA-MB-231 [1], the cell viability was determined as 1.128 ± 0.0013. The kynurenine production with MDA-MB-231 [2] came to 1.25 ± 0.13. For `O[C@H]1[C@H]2c3cc4c(cc3CN3CCC(=C[C@@H]1O)[C@H]23)OCO4` [Lycorine chloride] (compound dose: 10 uM), in that order: 0.582 ± 0.056 and 0.184 ± 0.072. `O=C(/C=C/c1ccc(O)c(O)c1)O[C@H]1[C@H](O[C@@H]2O[C@H](CO)[C@@H](O)[C@H](O)[C@H]2O)[C@@H](O)[C@H](OCCc2ccc(O)c(O)c2)O[C@@H]1CO` [Plantamajoside] (compound dose: 10 uM): in the assay with MDA-MB-231 [2], the kynurenine production stood at 0.678 ± 0.24.

Turning to `CC1OC(OC2C(CO)OC(OCC3OC(OC(=O)C45CCC(C)(C)CC4C4=CCC6C7(C)CCC(OC8OCC(O)C(O)C8O)C(C)(CO)C7CCC6(C)C4(C)CC5)C(O)C(O)C3O)C(O)C2O)C(O)C(O)C1O` (stereo not drawn) [Hederacoside D] (compound dose: 10 uM), the cell viability in the assay with MDA-MB-231 [1] was 0.923 ± 0.067. In addition, the kynurenine production in the assay with MDA-MB-231 [2] was found to be 0.851 ± 0.16. For `CC(=O)OC/C1=C/[C@H]2[C@@H](OC(=O)/C=C/c3ccccc3)[C@@H](C)C[C@]2(OC(C)=O)C(=O)/C(C)=C/[C@@H]2[C@H](CC1)C2(C)C` [Euphorbia factor L7a] (compound dose: 10 uM), in that order: 1.086 ± 0.0038 and 0.948 ± 0.035. In the case of `CC(=O)O[C@H]1/C(CO)=C\C[C@H]2[C@@H](/C=C(/C)C(=O)[C@@]3(OC(C)=O)C[C@H](C)[C@H](OC(=O)c4ccccc4)[C@H]13)C2(C)C` [Euphorbia factor L24] (compound dose: 10 uM), the cell viability in the assay on MDA-MB-231 [1] was determined as 1.09 ± 0.022. In addition, the kynurenine production in the assay with MDA-MB-231 [2] amounted to 0.911 ± 0.078.

Consider `COC(=O)[C@]1(C)CC[C@]2(C(=O)O[C@@H]3O[C@H](CO)[C@@H](O)[C@H](O)[C@H]3O)CC[C@]3(C)C(=CC[C@@H]4[C@@]5(C)C[C@H](O)[C@H](O[C@@H]6OC[C@@H](O[C@@H]7O[C@H](CO)[C@@H](O)[C@H](O)[C@H]7O)[C@H](O)[C@H]6O)[C@@](C)(CO)C5CC[C@]43C)[C@H]2C1` (stereo partly drawn) [Esculentoside H] (compound dose: 10 uM), for which, in the assay on MDA-MB-231 [1], the cell viability stood at 0.984 ± 0.043. In the assay with MDA-MB-231 [2], the kynurenine production came to 0.825 ± 0.099.

In the case of `CC(C)C1=CC(=O)C(C)(C2C(O)CC3(C)C4CC=C5C(CCC(OC6OC(CO)C(O)C(O)C6OC6OC(C)C(O)C(O)C6O)C5(C)C)C4(C)C(=O)CC23C)O1` (stereo not drawn) [Picfeltarraenin IB] (compound dose: 10 uM), in the assay on MDA-MB-231 [1], the cell viability turned out to be 1.02 ± 0.067. Further, the kynurenine production with MDA-MB-231 [2] is 0.771 ± 0.23. For `OC[C@H]1O[C@@H](O[C@@H]2OC=C[C@H]3[C@H](O)[C@@H]4O[C@]4(CO)[C@@H]23)[C@H](O)[C@@H](O)[C@@H]1O` [Catalpol] (compound dose: 10 uM), in that order: 0.896 ± 0.28 and 0.704 ± 0.58.

Take `C=C1C[C@@]23CC[C@H]4[C@@](C)(CCC[C@@]4(C)C(=O)O)[C@@H]2CC[C@]1(O)C3` [Steviol] (compound dose: 10 uM): the cell viability in the assay on MDA-MB-231 [1] stood at 1.1 ± 0.014. For the same compound, in the assay on MDA-MB-231 [2], the kynurenine production was 0.964 ± 0.38. In the case of `C=C1C(=O)[C@]23[C@H](O)[C@H]1CC[C@H]2[C@@]12CO[C@]3(O)[C@@H](O)[C@@H]1C(C)(C)CC[C@@H]2O` [Oridonin] (compound dose: 10 uM), the cell viability in the assay on MDA-MB-231 [1] was 0.917 ± 0.017. In addition, the kynurenine production in the assay on MDA-MB-231 [2] is 0.73 ± 0.054.
